# Compound activity (PubChem)
# SUMO HTRF inh – inhibitors of human SUMOylation (UBC9); 0.36% of 290,000 active; HTRF SUMOylation assay, SAE1/SAE2 + UBC9, in vitro; inhibition, % at 35 µM; P63279; AID 2006; in the data active = inhibition above about 50%, passing the limit was not always enough
# Target sequence (P63279 whole entry, looked up): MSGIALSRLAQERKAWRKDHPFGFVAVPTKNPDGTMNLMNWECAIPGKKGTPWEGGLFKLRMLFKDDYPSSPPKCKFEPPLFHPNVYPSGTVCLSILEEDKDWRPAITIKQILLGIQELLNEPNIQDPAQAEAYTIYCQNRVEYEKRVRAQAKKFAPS
# ALR H2O2 inh – human ALR oxidase inhibition via reduced H2O2. P55789. purified ALR, DTT oxidation, H2O2 HRP-luminol luminescence. inhibition, % (no concentration beside the values). 3.8% of 290,000 active. AID 485317;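 active = mean replicate inhibition above about 79%, with every replicate also reaching it, limit read from the data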
# H9c2 protect – myocardial damage modulation in H9c2 cells. H9c2 cardiomyocytes, H2O2 injury protection, ATPLite, 2 h. protection from H2O2 cell death, % at 20 µM. 0.63% of 360,000 active. AID 588492;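 active = compounds giving at least 50% protection of heart cells from peroxide-induced death in the single-dose screen, raw or plate-pattern-corrected value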;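 note: 0% = DMSO wells with peroxide and 100% = DMSO wells without peroxide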
# NTR1 ag – activates human neurotensin receptor 1; P30989; NTR1-U2OS beta-arrestin-GFP spot imaging, agonist mode; activation, % at 20 µM; 0.17% of 330,000 active; AID 493036;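 active = activation at or above 40% of the spot to cytoplasm intensity ratio, with at least 20 cells analyzed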;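 note: 0% = DMSO without peptide and 100% = 100 nM NTR1 peptide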
# Target sequence (P30989 whole entry, looked up): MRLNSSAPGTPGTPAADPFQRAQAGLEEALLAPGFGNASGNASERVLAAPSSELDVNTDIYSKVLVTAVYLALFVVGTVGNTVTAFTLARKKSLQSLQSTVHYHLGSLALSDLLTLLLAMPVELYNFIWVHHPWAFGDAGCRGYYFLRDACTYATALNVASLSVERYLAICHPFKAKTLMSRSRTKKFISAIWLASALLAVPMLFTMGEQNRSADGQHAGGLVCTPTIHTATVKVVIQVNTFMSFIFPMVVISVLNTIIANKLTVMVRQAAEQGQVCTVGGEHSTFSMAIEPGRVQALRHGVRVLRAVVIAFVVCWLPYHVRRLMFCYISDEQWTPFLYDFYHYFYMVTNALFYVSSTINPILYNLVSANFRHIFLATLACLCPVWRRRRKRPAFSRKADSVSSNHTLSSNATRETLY
# Active calls of the source: *; nt = no result shown. Hits are enriched below; roughly 3.9% of the tested compounds scored in any of these assays.
SMILES,SUMO HTRF inh,ALR H2O2 inh,H9c2 protect,NTR1 ag
CCN1/C(=C2\C(=O)N(C)C(=S)N2C)C=Cc2ccccc21,3.6,43.0,-1.5,1.5
O=S(=O)(Nc1ccccc1)c1ccc(S(=O)(=O)N2CCCC2)cc1,nt,-1.6,-2.0,-0.3
Cc1[nH]c2ccccc2c1C(=O)CSc1nc2ccccc2[nH]1,9.7,-1.7,66.5*,6.1
CCN(CC)C(=O)c1sc2nc(-c3ccncc3)[nH]c(=O)c2c1C,51.9*,-1.1,14.9,-0.8
Cc1ccc(C)c(NC(=O)CSc2n[nH]c(-c3ccncc3)n2)c1,-4.3,-31.6,-4.2,0.3
Cc1ccc(S(=O)(=O)C(C#N)c2nc3ccccc3nc2N2CCN(C)CC2)cc1 (stereo not given),38.5,5.3,1.0,2.8
CCOc1ccc(C(=O)CSCC(=O)O)cc1,-13.5,98.5*,4.4,-0.2
O=[N+]([O-])c1ccc(O)c(CNCc2ccccc2)c1,nt,nt,3.1,nt
O=C(O)CSc1nnc2c(n1)[nH]c1ccccc12,5.0,-2.6,7.4,-0.4
COc1ccccc1N/N=C/c1c(CO)cnc(C)c1O,1.1,99.9*,8.1,1.7
CC(C)[C@H](NS(=O)(=O)c1ccccc1)C(=O)Nc1nccs1,nt,-1.9,4.5,-0.8
CCn1c(SCc2ccc(C(=O)Nc3nccs3)cc2)nnc1-c1ccc(NC(C)=O)cc1,5.9,98.8*,9.6,-0.4
COc1cc(/C=N/n2c(C3CCCCC3)n[nH]c2=S)cc(OC)c1O,-31.6,99.1*,-5.4,0.5
COc1cc(OC)cc(-c2noc(-c3csc([C@H]4C[C@H](O)[C@@H](CO)O4)n3)n2)c1,nt,nt,-1.8,nt
CCC1C(=O)N=C(SCC(=O)Nc2ccc(S(N)(=O)=O)cc2)NC1=O (stereo not given),20.2,99.5*,3.2,-0.8
O=c1[nH]c(CSc2nc3ccccc3[nH]2)nc2c1cnn2-c1ccccc1,-9.7,47.1,-16.7,3.4
Cc1cccc(C)c1N=Nc1c(C)cc(O)cc1C,1.3,92.4*,-17.0,14.7
Cc1coc2cc3oc(=O)c(Cc4ccccc4)c(C)c3cc12,4.3,-4.9,-9.7,2.1
O=C(CCC1CCCCC1)NCc1cccs1,3.2,-0.9,3.2,1.1
Cc1ccccc1-c1nc(CS(=O)CC(=O)NCc2ccccc2)c(C)o1 (stereo not given),9.8,97.9*,-6.6,1.9
CCN1CCN(c2nc3c(c(=O)[nH]c(=O)n3C)n2CCSc2nc3ccccc3s2)CC1,24.2,nt,13.7,-0.5
CCOC(=O)/C=C(\C)Sc1cc(=O)oc2ccccc12,10.9,27.5,11.2,-1.3
COc1cc2c(cc1OC)C(C)N(C(=O)c1cc(Cl)nc(Cl)c1)CC2 (stereo not given),3.6,0.7,1.3,2.8
CC(=O)/C(N)=N/Nc1cccc(Cl)c1,6.5,98.8*,-2.4,-0.7
CCOC(=O)c1ccccc1NC(=O)CSc1nc2[nH]ncc2c(=O)[nH]1,nt,16.1,6.9,0.1
SMILES,SUMO HTRF inh,ALR H2O2 inh,H9c2 protect,NTR1 ag
O=[N+]([O-])c1cccc(/C=N/n2c(C3CCCCC3)n[nH]c2=S)c1,-6.0,2.7,1.5,8.8
O=C(O)CCSCC(=O)c1ccc2c(c1)OCCO2,9.7,98.2*,24.9,0.4
COc1c(-c2ccc(O)c(O)c2)oc2cc(O)cc(O)c2c1=O,3.5,98.5*,29.7,1.7
CN1/C(=C/C(=O)c2nc(S(C)(=O)=O)ncc2Cl)C(C)(C)c2ccccc21,-5.6,97.8*,-23.6,2.9
CCOC(=O)N1CCN(C(=O)Cc2ccc(Cl)cc2)CC1,8.1,96.1*,5.2,-0.9
O=C(CN1CCOCC1)N/N=C/c1ccccc1,15.9,2.7,4.0,0.2
CC(=O)Nc1ccc(SC[C@H](Cc2ccccc2)N2CCN(CCc3ccccc3)CCC2=O)cc1,10.1,nt,-15.6,-0.6
COc1cc(/C=C/C(=O)c2ccc(C)c([N+](=O)[O-])c2)cc(OC)c1O,-9.4,-4.9,24.5,30.2
COCCN=c1scc(-c2ccccc2)n1/N=C/c1c[nH]c2ccccc12,-28.3,24.8,-11.0,10.0
CC(=O)Nc1ccc(NC(=O)CSc2nnc(-c3cccnc3)o2)cc1,nt,98.2*,1.4,2.3
Nn1c(SCC(=O)Nc2ccc(N3CCOCC3)cc2)nnc1-c1ccccc1F,nt,98.5*,-9.8,-1.1
O=C(N/N=C/c1ccc(O)cc1)c1cc(C23CC4CC(CC(C4)C2)C3)[nH]n1,-8.1,90.8*,-6.2,3.6
CC(C)c1nc(SCC(=O)c2ccc(F)cc2)c2ccccc2n1,-6.7,98.6*,-4.7,4.9
C/C(=N\NC(=O)c1cccc(F)c1)c1ccc(NC(=O)Cc2ccccc2)cc1,2.0,-1.7,-2.9,0.1
COC(=O)c1c(N2C(=O)Nc3ccccc3N2O)sc(C)c1C,9.3,6.2,13.4,1.9
CCOc1ccc(N2C(=O)Nc3ccccc3C2(O)C(=O)NCc2ccccc2)cc1 (stereo not given),14.1,92.2*,0.3,-0.9
CC(=O)Nc1nc(C)c(-c2csc(Nc3ccc(O)cc3)n2)s1,-21.0,99.0*,-7.6,7.2
Cc1nc(C)c(-c2ccc(SCC(=O)Nc3ccc(C)c(Cl)c3)nn2)s1,2.7,40.7,-2.3,1.3
COc1ccc(S(=O)(=O)N2CCN(C(=O)c3cc4c(s3)CCCC4)CC2)cc1,nt,1.5,-10.3,1.8
O=C(CNC(=O)c1cccc(Br)c1)N/N=C/c1cc(Br)cc(Br)c1O,-24.2,-3.7,58.9*,3.9
Cc1ccc2cc3c(N)c(C(=O)Nc4c(C)[nH]c(=O)[nH]c4=O)sc3nc2c1,20.6,96.4*,0.9,3.4
C[n+]1c2n(c3ccccc31)N=C(c1ccccc1)CS2,3.3,89.0*,-9.0,1.2
Nn1c(SCC(=O)Nc2cccc(S(N)(=O)=O)c2)nnc1C1CC1,1.5,-13.6,10.2,0.4
Cc1cc(C)c(N(C(=O)c2csnn2)C(C(=O)NC(C)(C)C)c2ccncc2)c(C)c1 (stereo not given),21.3,-4.4,1.8,1.0
Cc1ccc2nc3sc(C(=O)Nc4c(C)[nH]c(=O)[nH]c4=O)c(N)c3cc2c1,10.9,-0.9,4.5,2.2
SMILES,SUMO HTRF inh,ALR H2O2 inh,H9c2 protect,NTR1 ag
CC(=O)N1CCN=C1SCc1cccc(C)c1,2.8,96.1*,0.3,-0.2
Cc1ccc(Nc2c(-c3ccco3)nc3ccccn23)cc1,3.9,99.1*,-3.0,2.3
COc1cc(C2C3=C(CCCC3=O)Nc3[nH]n(-c4ccccc4)c(=O)c32)ccc1O (stereo not given),13.2,99.9*,3.5,-1.7
c1ccc(CNC2=NCCCC2)cc1,18.7,3.0,10.3,-0.2
CCOc1ccc(-c2csc(NC(=O)c3cccc(N4C(=O)CCC4=O)c3)n2)cc1,0.0,-10.1,26.5,9.9
COc1ccc(NC(=O)CSc2nc(O)c(Cc3ccccc3)c(=O)[nH]2)cc1,11.0,98.6*,-5.0,-1.1
O=S(=O)(Nc1nc2c(s1)CCCC2)c1ccc2ccccc2c1,29.6,48.3,-8.2,2.7
N#Cc1ccc(Nc2nc(-c3ccccc3)cs2)cc1,nt,nt,-12.1,nt
COc1ccc2c(-c3ccccc3)cc(SCC(=O)NC(N)=O)nc2c1,16.2,-3.9,-12.8,2.7
COC(=O)c1ccsc1NC(=O)CN1CCN(Cc2ccc3c(c2)OCO3)CC1,-16.5,0.3,16.7,2.8
CSCc1ccc(C(=O)NC(C)c2ccc(-n3ccnc3)cc2)cc1 (stereo not given),1.2,98.2*,-10.9,1.0
